# From PubChem BioAssay AID449762 (Southern Research Specialized Biocontainment Screening …, 2010)
# In all, about 330,000 compounds went through this assay and about 1,900 (0.58%) were called active. Inconclusive results (about 4%) are left out. Cut-off read from the data, not from the text of the source: inconclusive = inhibition above about 70% without an active follow-up result; inactive = below that. A selection follows. Entries with a potency or affinity are not part of this list.
# Assay: M. tuberculosis growth inhibition, HTS (AID 449762);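 note: bacterial growth assessed after seven days of incubation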
# Settings: M. tuberculosis H37Rv growth inhibition, 7H9 media; at 25 µM; stronger effect = higher value
row,SMILES,inhibition
1,N#Cc1ccccc1S(=O)(=O)N1CCN(C(=O)[C@H](Cc2ccccc2)NC(=O)c2ccco2)CC1,-9.05% (inactive)
2,C#CC[N+](C)(C)CCCCCCCCCC,6.64% (inactive)
3,CCCCCC[N+](C)(C)CCSSCC[N+](C)(C)CCCCCC,-17.5% (inactive)
4,CC(C)(C)c1ccc(S(=O)(=O)N2CCN(CC(O)COCC3CCCO3)CC2)cc1 (centres undefined),7.79% (inactive)
5,Cc1cc(/C=N/NC(N)=O)c(C)n1-c1ccc(F)cc1,1.83% (inactive)
6,Cc1cccc(C)c1-n1c(C)cc(/C=N/NC(N)=S)c1C,51.5% (inactive)
7,NSc1nc(N)c2nc(-c3ccccc3)c(-c3ccccc3)nc2n1,7.97% (inactive)
8,Nc1nc(N)c2nc(-c3ccccc3)c(N)nc2n1,16.7% (inactive)
9,COc1cccc(/C=N/NC(=O)CCCC(=O)Nc2ccc(Br)cc2)c1,-7.05% (inactive)
10,CCc1ccc(N2CC(C(=O)OCC(=O)Nc3ccc(C(C)=O)cc3)CC2=O)cc1 (centres undefined),-5.19% (inactive)
11,S=C1NC2=C(CCCC2)C2(CCCCC2)N1,-1.82% (inactive)
12,CC(C)(C)NC(=O)NC(=O)CSc1ncccn1,4.89% (inactive)
13,C=CCn1c(NCc2ccc3c(c2)OCO3)nc2ccccc21,1.97% (inactive)
14,O=C1OCc2nc3cc4c(cc3c(-c3ccc(F)cc3)c21)OCO4,3.09% (inactive)
15,COc1ccccc1/C=C/C(=O)Nc1ccc(S(=O)(=O)Nc2cc(C)nc(C)n2)cc1,8.18% (inactive)
16,Cc1cc(NS(=O)(=O)c2ccc(NC(=O)/C=C/c3ccccc3Cl)cc2)no1,40.1% (inactive)
17,O=C(O)/C=C\C(=O)Nc1ccc(N2CCN(c3ccc(F)cc3)CC2)cc1,14% (inactive)
18,Cn1c(O)c(/C=C2\C=Nc3ccccc32)c(=O)n(C)c1=O,3.29% (inactive)
19,O=c1oc2ccccc2c(O)c1/C=N/c1ncccn1,4.28% (inactive)
20,Cc1cc2cc(CNC(=S)Nc3ccc(OC(F)(F)F)cc3)ccc2n1C,-4.09% (inactive)

row,SMILES,inhibition
1,CCCC[n+]1ccn(-c2nc3ccccc3nc2[N-]S(=O)(=O)c2ccccc2)c1,-13.6% (inactive)
2,O=S(=O)([N-]c1nc2ccccc2nc1-n1cc[n+](Cc2ccccc2)c1)c1ccccc1,1.97% (inactive)
3,O=C(NCCc1ccc(Cl)cc1)C1CCC(CNc2nc(=S)[nH]c3ccccc23)CC1 (centres undefined),5.86% (inactive)
4,O=C1OC(CCl)CN1Cc1c(Cl)cccc1Cl (centres undefined),-11.9% (inactive)
5,Cc1nn(Cc2ccccc2Cl)c(C)c1C(=O)NCC(c1cccs1)N1CCOCC1 (centres undefined),0.07% (inactive)
6,COc1ccc(C)cc1NC(=O)CCN1CCN(c2ccccc2)CC1,5.54% (inactive)
7,N=c1n(Cc2ccccc2)c2ccccc2n1CC(O)c1ccco1 (centres undefined),-2.81% (inactive)
8,Cc1ccc(Cn2c(=N)n(CC(O)c3ccco3)c3ccccc32)cc1 (centres undefined),-10.2% (inactive)
9,COc1ccc(C(CC(=O)c2ccccc2)S(=O)(=O)c2ccccc2)cc1 (centres undefined),21.9% (inactive)
10,COc1ccc(C(=O)CC(c2ccccc2)S(=O)(=O)c2ccc(C)cc2)cc1 (centres undefined),11.8% (inactive)
11,O=[N+]([O-])c1cccc(/C=N/Nc2nc(C(Cl)(Cl)Cl)nc3ccccc23)c1,4.81% (inactive)
12,COc1ccc(CN=C2NC(=O)CC(C(=O)Nc3ccc(Cl)cc3)S2)cc1 (centres undefined),-3.21% (inactive)
13,O=C(Nc1ccc(S(=O)(=O)Nc2nccc(C3Cc4ccccc4C(=O)O3)n2)cc1)c1ccccc1 (centres undefined),0.33% (inactive)
14,Cc1cc(C)c(NC(=O)CCCn2c(=O)oc3ccccc32)c(C)c1,0.61% (inactive)
15,Cc1[nH][nH]c(=O)c1C(c1ccc(-c2cccc(Cl)c2)o1)c1c(C)[nH][nH]c1=O,4.79% (inactive)
16,Cc1[nH][nH]c(=O)c1C(c1ccc(-c2cccc(C(=O)O)c2)o1)c1c(C)[nH][nH]c1=O,0.63% (inactive)
17,CC(OC(=O)c1nn(C(C)C)c(=O)c2ccccc12)C(=O)Nc1ncc(Cl)cc1Cl (centres undefined),-5.66% (inactive)
18,Cc1cc(=O)oc2cc(OC(C)C(=O)N3CCCc4ccccc43)ccc12 (centres undefined),-5.32% (inactive)
19,CC(NCC1COc2ccccc2O1)C1COc2ccccc2O1 (centres undefined),-4.91% (inactive)
20,CC1CN(c2ccc(Cl)nn2)CC(C)O1 (centres undefined),7.67% (inactive)

row,SMILES,inhibition
1,COc1ccc(C(CCN(Cc2ccc(OC)c(OC)c2)C(C)=O)c2ccccc2)cc1 (centres undefined),-0.43% (inactive)
2,COc1ccc(C(CCN(Cc2ccc(OC)c(OC)c2)C(C)=O)C(C)C)cc1 (centres undefined),2.76% (inactive)
3,CCC1CN(C(=O)N2CCC(C(=O)Nc3ccccc3OC)CC2)c2ccccc2O1 (centres undefined),10.6% (inactive)
4,O=S(=O)(c1ccc2ccccc2c1)N1CCN(S(=O)(=O)N2CCCCC2)CC1,0.71% (inactive)
5,O=C(c1ccco1)N1CCN(C(=O)C2CC(c3ccc(F)cc3)=NO2)CC1 (centres undefined),10.6% (inactive)
6,COc1ccc(C2=NOC(C(=O)N3CCN(C(=O)c4ccco4)CC3)C2)cc1OC (centres undefined),2.5% (inactive)
7,Cn1c(CSc2nc3ccccc3s2)nnc1SCC(=O)NCCN1CCOCC1,1.49% (inactive)
8,CCCCn1nc(C(=O)Oc2ccc3c(C)cc(=O)oc3c2)c2ccccc2c1=O,64.9% (inactive)
9,CCOC(=O)CSc1nc2ccccc2c(=O)n1CC,-0.95% (inactive)
10,CCn1c(SCC(=O)NC2CCCCC2)nc2ccccc2c1=O,-17.1% (inactive)
11,O=C(Nc1ccn([C@H]2CC[C@@H](CO)O2)c(=O)n1)c1ccccc1,-7.83% (inactive)
12,O=C(COC(=O)/C=C/c1cccc(Br)c1)NC1CCCCC1,1.15% (inactive)
13,CCC(C(=O)n1cccc1C#N)c1ccccc1C (centres undefined),-5.42% (inactive)
14,CCOC(=O)c1nn(-c2ccc(Cl)cc2)cc1O,47.5% (inactive)
15,CCOC(=O)c1nn(-c2ccc(C)cc2)cc1O,25.8% (inactive)
16,O=C(/C=C/Nc1ccc(Br)cc1F)c1ccco1,4.98% (inactive)
17,O=C(Oc1ccc(Br)cc1C(=O)/C=C/c1ccccc1F)c1ccco1,0.45% (inactive)
18,CS(=O)(=O)c1ccc(C(=O)OCC(=O)N2CCCc3ccccc32)cc1,-0.56% (inactive)
19,CCNS(=O)(=O)c1ccc(C(=O)OCC(=O)N2CCCc3ccccc32)cc1,5.95% (inactive)
